According to PubChem BioAssay (NCI):
About 79,000 compounds went through this panel and 15% of them were active in at least one assay; those are over-represented in the sample as a whole. The source made the active and inactive calls. Cut-off read from the data, not from the text of the source: active = growth inhibition above about 70%; inactive = the rest.

Columns and labels:
[1] = NCI Yeast Anticancer Drug Screen. Data for the rad50 strain (AID 155);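 note: 0% = growth of vehicle-only cultures of the same strain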; details: S. cerevisiae rad50 strain growth inhibition, active compounds read high
Method in brief: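 DNA repair mutant yeast, compound exposure, growth read-out; inhibition is taken relative to vehicle.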

[2] = NCI Yeast Anticancer Drug Screen. Data for the mec2-1 strain (AID 157); details: S. cerevisiae mec2-1 strain, active compounds read high
Method in brief: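 Vehicle-treated cultures served as reference for growth inhibition of compound-exposed mec2-1 yeast.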

[3] = NCI Yeast Anticancer Drug Screen. Data for the sgs1 mgt1 strain (AID 161);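 note: 0% = growth of cultures given vehicle only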; details: S. cerevisiae sgs1 mgt1 strain, active compounds read high
Method in brief: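 Inhibition of yeast growth, normalised to vehicle-treated controls, is reported for a strain bearing genetic alterations in DNA damage repair.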

[4] = NCI Yeast Anticancer Drug Screen. Data for the cln2 rad14 strain (AID 165);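 note: 0% = growth equal to vehicle treated cultures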; details: S. cerevisiae cln2 rad14 strain, active compounds read high
Method in brief: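 Each compound was tested on cln2 rad14 yeast. Inhibition of growth was calculated against vehicle-exposed controls.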

[5] = NCI Yeast Anticancer Drug Screen. Data for the bub3 strain (AID 167); details: S. cerevisiae bub3 mutant strain, active compounds read high
Method in brief: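 In this screen, a yeast mutant lacking normal mitotic checkpoint function is challenged with compound. Relative growth versus vehicle gives the inhibition value.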

[6] = NCI Yeast Anticancer Drug Screen. Data for the mlh1 rad18 strain (AID 175); details: S. cerevisiae mlh1 rad18 strain growth inhibition, active compounds read high
Method in brief: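 Vehicle-treated cultures served as the reference for growth inhibition in a yeast strain carrying DNA damage repair alterations exposed to each compound.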

[7] = at 5.0 µM (retest, dose inferred, filed as 0.5)
[8] = at 50.0 µM (retest, dose inferred, filed as 5.0)

Measured: growth inhibition

C/C(=N\NC(=S)N(C)C)c1cccnn1
active: [1]; [7] 95% | [1]; [8] 99% | [1]; at 50.0 µM 84.8% | [2]; [7] 91% | [2]; [8] 99% | [2]; at 50.0 µM 91.4% | [3]; [7] 92% | [3]; [8] 98% | [3]; at 50.0 µM 87.3% | [4]; [7] 94% | [4]; [8] 95% | [4]; at 50.0 µM 86.8% | [5]; [7] 95% | [5]; [8] 99% | [5]; at 50.0 µM 89.5% | [6]; [7] 96% | [6]; [8] 99% | [6]; at 50.0 µM 83.2%

CCC[CH2][Sn]([CH2]CCC)([NH]c1ncnc2[nH]cnc12)[NH]c1ncnc2[nH]cnc12
inactive: [1]; [7] 14% | [2]; [7] 14% | [3]; [7] 24% | [4]; [7] 30% | [5]; [7] 14% | [6]; [7] 20%
active: [1]; [8] 96% | [1]; at 50.0 µM 87.8% | [2]; [8] 98% | [2]; at 50.0 µM 91.7% | [3]; [8] 94% | [3]; at 50.0 µM 85.5% | [4]; [8] 89% | [4]; at 50.0 µM 85.2% | [5]; [8] 95% | [5]; at 50.0 µM 87.6% | [6]; [8] 98% | [6]; at 50.0 µM 86.9%

O=C(COc1ccc(Cl)cc1)OCCO
inactive: [1]; [7] 0% | [1]; [8] 0% | [1]; at 50.0 µM 4.9% | [2]; [7] -4% | [2]; [8] 0% | [2]; at 50.0 µM -5.75% | [3]; [7] -3% | [3]; [8] -1% | [3]; at 50.0 µM 0.4% | [4]; [7] 3% | [4]; [8] 5% | [4]; at 50.0 µM 40.4% | [5]; [7] 2% | [5]; [8] 4% | [5]; at 50.0 µM -5.6% | [6]; [7] 3% | [6]; [8] 5% | [6]; at 50.0 µM -25.6%

O=C1CSC(=Nc2ccc(F)cc2F)N1Cc1cccs1
inactive: [1]; [7] 44% | [2]; [7] 36% | [3]; [7] 39% | [4]; [7] 25% | [4]; [8] 63% | [4]; at 50.0 µM 50.1% | [5]; [7] 41% | [5]; [8] 61% | [6]; [7] 47%
active: [1]; [8] 92% | [1]; at 50.0 µM 80.2% | [2]; [8] 98% | [2]; at 50.0 µM 78.2% | [3]; [8] 98% | [3]; at 50.0 µM 90.5% | [5]; at 50.0 µM 86.2% | [6]; [8] 98% | [6]; at 50.0 µM 84.6%

O=P(Nc1ccccc1)(OCc1ccccc1)OCc1ccccc1
inactive: [1]; [7] -4% | [2]; [7] 12% | [3]; [7] -4% | [4]; [7] 13% | [4]; at 50.0 µM 67% | [5]; [7] 0% | [5]; at 50.0 µM 40.8% | [6]; [7] 5%
active: [1]; [8] 98% | [1]; at 50.0 µM 98.5% | [2]; [8] 99% | [2]; at 50.0 µM 94.7% | [3]; [8] 99% | [3]; at 50.0 µM 98.8% | [4]; [8] 99% | [5]; [8] 99% | [6]; [8] 99% | [6]; at 50.0 µM 99.1%

Cc1cc2c(C(C)C)c(O)c(O)c3coc(/c1=c1/c(C)cc4c(C(C)C)c(=O)c(=O)c5coc1c45)c32
inactive: [1]; [7] -1% | [2]; [7] 23% | [3]; [7] 25% | [4]; [7] -25% | [5]; [7] -3% | [6]; [7] 29%
active: [1]; [8] 97% | [1]; at 50.0 µM 98.9% | [2]; [8] 99% | [2]; at 50.0 µM 99.2% | [3]; [8] 99% | [3]; at 50.0 µM 99% | [4]; [8] 98% | [4]; at 50.0 µM 98.8% | [5]; [8] 97% | [5]; at 50.0 µM 98.5% | [6]; [8] 98% | [6]; at 50.0 µM 99.2%

O=C(c1cccs1)N(C(=S)N1CCN(c2ccccn2)CC1)C1CCCCC1
inactive: [1]; [7] 4% | [1]; [8] 66% | [1]; at 50.0 µM 54.5% | [2]; [7] -8% | [2]; [8] 61% | [2]; at 50.0 µM 54.8% | [3]; [7] 8% | [3]; [8] 31% | [3]; at 50.0 µM 67.2% | [4]; [7] 15% | [4]; [8] 44% | [4]; at 50.0 µM 38.8% | [5]; [7] 2% | [5]; [8] 31% | [5]; at 50.0 µM 68.6% | [6]; [7] 8% | [6]; [8] 29% | [6]; at 50.0 µM 49.6%

COC(C(=O)C1=C2Oc3c4c(cc(O)c3C(=O)C2C2=C(CCCC2)C1=O)OC(C)(C)C=C4)C(C)CCC=C(C)C (configuration not stated)
active: [1]; [8] 90% | [1]; at 50.0 µM 74.2% | [2]; [8] 90% | [2]; at 50.0 µM 79% | [3]; [8] 90% | [3]; at 50.0 µM 78.5% | [4]; [8] 90% | [4]; at 50.0 µM 80.9% | [5]; [8] 92% | [5]; at 50.0 µM 78% | [6]; [8] 92% | [6]; at 50.0 µM 80.2%
inactive: [1]; [7] 6% | [2]; [7] -1% | [3]; [7] 3% | [4]; [7] -5% | [5]; [7] 4% | [6]; [7] 4%

O=C1OC(=O)C2C=CC=CC12 (configuration not stated)
inactive: [1]; [7] 2% | [1]; [8] -5% | [1]; at 50.0 µM 50% | [2]; [7] -1% | [2]; [8] -9% | [2]; at 50.0 µM -8.45% | [3]; [7] 2% | [3]; [8] 4% | [3]; at 50.0 µM -7.9% | [4]; [7] -1% | [4]; [8] -6% | [4]; at 50.0 µM -74.8% | [5]; [7] -3% | [5]; [8] 2% | [5]; at 50.0 µM 6.15% | [6]; [7] 14% | [6]; [8] 2% | [6]; at 50.0 µM -12.2%
